Measured values reported in PubChem BioAssay AID1611 (NINDS Approved Drug Screening Program, 2009).

test: inducers of human heat shock response, cell-based, HSE luciferase (AID 1611); conditions: human cells, HSE-luciferase heat shock reporter; stronger effect = higher value

Point of comparison: CN1CCN(C(c2ccccc2)c2ccc(Cl)cc2)CC1 (stereo not given), fold change 1.12. Against it:
- CCN(CC)CCOC(=O)C(c1ccccc1)C1CCCCC1 (stereo not given) — the same, 1.12
- c1ccc(CN(CC2=NCCN2)c2ccccc2)cc1 — higher, 1.78
- COc1ccc(NS(=O)(=O)c2ccc(N)cc2)nn1 — higher, 1.39
- CC1(C)S[C@@H]2[C@H](NC(=O)[C@@H](N)c3ccc(O)cc3)C(=O)N2[C@H]1C(=O)O — higher, 1.21
- COc1ccc2cc([C@H](C)C(=O)O)ccc2c1 — lower, 0.71
- CCN(CC)CC(=O)Nc1c(C)cccc1C — lower, 0.78
- CCc1cc(C(N)=S)ccn1 — lower, 0.94
- O=C(C1CCCCC1)N1CC(=O)N2CCc3ccccc3C2C1 (stereo not given) — higher, 1.17
- Cc1ccc(/C(=C\CN2CCCC2)c2ccccn2)cc1 — lower, 0.61
- CC(=O)Oc1ccc2c(c1)CCC1C2CC[C@@]2(C)C1CC[C@@H]2OC(C)=O (stereo not given in full) — lower, 1.07
- COc1ccc(CN(CCN(C)C)c2ccccn2)cc1 — lower, 1.01
- CCCCC1(COC(=O)CCC(=O)O)C(=O)N(c2ccccc2)N(c2ccccc2)C1=O — lower, 0.82
- CCOc1ccc2c(c1)C(C)=CC(C)(C)N2 — higher, 1.18
- CCCCCCCCCCCCCCCC(=O)OC/C=C(C)/C=C/C=C(C)/C=C/C1=C(C)CCCC1(C)C — lower, 1.08
- Cc1nnc(NS(=O)(=O)c2ccc(N)cc2)s1 — lower, 0.85
- CCCCCC(=O)O[C@]1(C(C)=O)CCC2C3CCC4=CC(=O)CC[C@]4(C)C3CC[C@@]21C (stereo not given in full) — higher, 1.47
- CN=C(NC#N)NCCSCc1nc[nH]c1C — lower, 0.5
- CCCCNc1cc(C(=O)O)cc(S(N)(=O)=O)c1Oc1ccccc1 — lower, 1.03
- CC(=O)Nc1nnc(S(N)(=O)=O)s1 — lower, 0.33
- CC1(C)S[C@@H]2[C@H](NC(=O)[C@H](NC(=O)N3CCNC3=O)c3ccccc3)C(=O)N2C1C(=O)O (stereo not given in full) — lower, 0.89
- OCc1ccccc1O[C@@H]1O[C@H](CO)[C@@H](O)[C@H](O)[C@H]1O — lower, 1.04
- CC(=O)[C@H]1CCC2C3CC=C4C[C@@H](O)CC[C@]4(C)C3CC[C@@]21C (stereo not given in full) — lower, 0.92
- CC(=O)N(O)CCCCCNC(=O)CCC(=O)N(O)CCCCCNC(=O)CCC(=O)N(O)CCCCCN — lower, 0.7
- CCN(CC)CCOc1ccc2c(c1)C(=O)c1cc(OCCN(CC)CC)ccc1-2 — lower, 0.93
- CCCn1c(=O)c2[nH]c(C3CCCC3)nc2n(CCC)c1=O — lower, 0.74
- CCCc1ncc(C[n+]2ccccc2C)c(N)n1 — higher, 1.19
- O=c1c(O)cc2c(O)oc3c(=O)c(O)cc4c3c2c1CC=4O — higher, 1.46
- Cn1c(=O)c2[nH]cnc2n(C)c1=O — higher, 1.18
- COC(=O)Nc1nc2ccc(Sc3ccccc3)cc2[nH]1 — lower, 0.92
- CN(C)CCC(c1ccccc1)c1ccccn1 (stereo not given) — higher, 1.7
- NC(N)=O — lower, 1.06
- CC(=C(CCOP(=O)(O)O)SC(=O)c1ccccc1)N(C=O)Cc1cnc(C)nc1N — lower, 0.96
- NNC(=O)c1ccncc1 — lower, 0.48
- C=CCc1ccccc1OCC(O)CNC(C)C (stereo not given) — higher, 1.15
- CCN(CC)CCCC(C)Nc1c2ccc(Cl)cc2nc2ccc(OC)cc12 (stereo not given) — lower, 0.97
- O=C(O)c1cccnc1Nc1cccc(C(F)(F)F)c1 — lower, 1.08
- CC(Cc1cccc(C(F)(F)F)c1)NCCOC(=O)c1ccccc1 (stereo not given) — lower, 1.03
- O=C1CCC(N2C(=O)c3ccccc3C2=O)C(=O)N1 (stereo not given) — lower, 0.89
- CC1CCc2cc(F)cc3c(=O)c(C(=O)O)cn1c23 (stereo not given) — lower, 1.07
